From PubChem BioAssay AID493036 (Sanford-Burnham Center for Chemical Genomics, 2011)
About 560 (0.17%) of roughly 330,000 compounds were called active.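 How the source made its calls: active means activation at or above 40% of the spot to cytoplasm intensity ratio, with at least 20 cells analyzed; inconclusive means wells under 20 cells, flagged as cytotoxic or low count; inactive means the rest.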 The full list was thinned out, with actives kept by preference.

Key:
[1] = NTR1-driven beta-arrestin-GFP spot formation – imaging, U2OS cells, high content, primary screen (AID 493036); conditions: agonist mode, measured here: cell count, cytotoxicity flag, at 20 µM;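 on activation: 0% = DMSO without peptide and 100% = 100 nM NTR1 peptide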
[2] = target: Neurotensin receptor type 1 (Homo sapiens) (UniProt P30989); assay: as above; conditions: agonist mode, at 20 µM, stronger effect = higher value
Chain of Neurotensin receptor type 1 (Homo sapiens) (P30989 whole entry, looked up): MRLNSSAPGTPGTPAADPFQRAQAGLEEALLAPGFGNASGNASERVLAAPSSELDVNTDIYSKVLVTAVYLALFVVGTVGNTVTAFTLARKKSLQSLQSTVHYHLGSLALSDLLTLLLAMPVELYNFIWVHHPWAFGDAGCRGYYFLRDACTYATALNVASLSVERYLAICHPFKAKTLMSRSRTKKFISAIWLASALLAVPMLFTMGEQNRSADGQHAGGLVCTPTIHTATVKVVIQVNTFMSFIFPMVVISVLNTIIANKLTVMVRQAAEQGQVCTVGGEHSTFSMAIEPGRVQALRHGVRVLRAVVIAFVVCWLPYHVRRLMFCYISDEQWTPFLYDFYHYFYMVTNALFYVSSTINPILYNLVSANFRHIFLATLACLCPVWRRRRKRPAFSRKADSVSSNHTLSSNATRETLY

Compound	cell count [1] [cells]	activation [2]
COCc1cc(=O)[nH]c(-c2ccc(C(F)(F)F)cc2)n1	62	-0.3% (inactive)
CCOc1ccc(C(C)C)cc1S(=O)(=O)n1nc(C)cc1C	43	0.1% (inactive)
CCOC(=O)CN1CC23C=CC(O2)C(C(=O)Nc2ccc(F)cc2)C3C1=O (configuration not stated)	46	-1.6% (inactive)
CCCCCCCCCCCCN1C(=O)CSC1c1cccnc1 (configuration not stated)	45	11.6% (inactive)
O=C(CS(=O)(=O)c1ccc(C(F)(F)F)cn1)NNC(=O)c1ccccc1	55	-1% (inactive)
COc1ccc(C2CC(=O)C=C(NCC3CCCO3)C2)cc1 (configuration not stated)	92	-3.9% (inactive)
CC1CCN(S(=O)(=O)c2ccc3c(ccn3CC(=O)O)c2)CC1	71	0.7% (inactive)
O=C(CCc1ccccc1Cl)Nc1ccc(S(=O)(=O)Nc2nccs2)cc1	42	1.9% (inactive)
O=C(Nc1cc(Cl)ccc1N1CCOCC1)c1ccc(N2CCCC2=O)cc1	53	-1.6% (inactive)
Cc1ccc(S(=O)(=O)NNC(=O)/C=C/c2cccc(F)c2)cc1	75	0% (inactive)
COc1ccc(C)cc1-n1nnnc1SCC(=O)c1cc(C)n(Cc2ccco2)c1C	88	2.5% (inactive)
Cc1cc(/C=C2/SC(=O)N(CC(=O)OC(C)C)C2=O)c(C)n1C	60	0.9% (inactive)
Fc1ccccc1CNC(=S)Nc1ccc(Cl)cc1	48	2.3% (inactive)
CCCC(C(=O)NC1CCCC1)N(C(=O)Cn1nnc(-c2ccc(C)o2)n1)c1cccc(O)c1 (configuration not stated)	48	0.6% (inactive)
O=C(/C=C/c1ccc(Cl)c([N+](=O)[O-])c1)c1cccnc1	51	50% (active)
CC(C)(CNC(=O)Cc1ccc(Cl)cc1Cl)N1CCOCC1	59	-2.3% (inactive)
CCOc1ccc(NC(=O)N2CC=C(n3c(=O)[nH]c4ccccc43)CC2)cc1	42	0.4% (inactive)
CCN(C(=O)CSc1ncnc2c1cnn2-c1ccccc1)C1CCS(=O)(=O)C1 (configuration not stated)	39	-0.3% (inactive)
CCCCCCCC(=O)NC(Nc1ccccc1OC)C(Cl)(Cl)Cl (configuration not stated)	50	2.7% (inactive)
CCC/C(C)=N\Nc1nc2c(c(=O)n(C)c(=O)n2C)n1C	58	0.3% (inactive)
CCCCCCCCCCOC(=O)Cn1c(COc2ccc(C)cc2)[n+](C)c2ccccc21	48	28.5% (inactive)

Compound	cell count [1] [cells]	activation [2]
O=C(COC(=O)C1CC2C=CC1C2)Nc1ccccc1 (configuration not stated)	55	-0.8% (inactive)
Cc1cc(C)c(NC(=O)C[N+](C)(C)CC(O)COc2cccc3ccccc23)c(C)c1 (configuration not stated)	43	-1.1% (inactive)
COc1cccc(OCc2nnc3n2N=C(c2ccccc2)C(CC(=O)O)S3)c1 (configuration not stated)	51	0.6% (inactive)
CC(OC(=O)CN1C(=O)COc2ccccc21)C(=O)NCc1ccc(F)cc1 (configuration not stated)	51	0.8% (inactive)
CCOC(=O)c1cnc2c(c(C)nn2CC)c1Cl	47	2.2% (inactive)
Cc1ccc(C(C)NC(=O)Cn2nc(C)c([N+](=O)[O-])c2C)cc1 (configuration not stated)	54	3.1% (inactive)
O=C(Nc1ccc(F)c([N+](=O)[O-])c1)C1CCCO1 (configuration not stated)	58	-0.8% (inactive)
O=C(OCC(=O)N1CCCC1=O)c1cc(S(=O)(=O)N2CCOCC2)ccc1Cl	45	-0.7% (inactive)
Cc1nn(CC(=O)Nc2ccc(C#N)cc2)c(C)c1[N+](=O)[O-]	65	0.3% (inactive)
CCCCCCCCCCOC(=O)Cn1c(COc2cccc(OC)c2)[n+](C)c2ccccc21	71	69.3% (active)
COc1ccc([C@H]2CC(=O)C=C(c3ccc(C)cc3)C2)cc1	62	3.1% (inactive)
CC(C)c1ccccc1OCC(O)CN(CC(O)COc1cccc2ccccc12)C(C)C (configuration not stated)	48	46.1% (active)
CCOc1ccc(N(CC(=O)Nc2ccccc2F)S(=O)(=O)c2c(C)[nH]c(=O)[nH]c2=O)cc1	61	-0.8% (inactive)
COc1ccccc1C(=O)Nn1cnnc1	66	-0.3% (inactive)
CC1=C(C(=O)OCc2ccccc2)C(c2ccco2)n2ncnc2N1 (configuration not stated)	52	-3.8% (inactive)
O=S(=O)(c1ccccc1)N1CN(Cc2ccc(F)cc2)c2nc3ccccc3nc21	40	0.8% (inactive)
CCOc1ccc(CN2CCN(Cc3c[nH]c4ccccc34)CC2)cc1	62	0.2% (inactive)
O=C(/C=C/c1ccc(Cl)cc1Cl)c1cccnc1	71	29.2% (inactive)
O=C(Cn1ncc(N2CCCC2)c(Br)c1=O)c1ccc(Cl)cc1	53	2.8% (inactive)
Cc1ccc2c(c1)C(O)(CC(=O)c1cccc(-n3cccc3)c1)C(=O)N2 (configuration not stated)	57	1.6% (inactive)
Oc1ccccc1C1=NN(c2ccccc2)C(c2ccccc2)C1 (configuration not stated)	102	48.9% (active)

Compound	cell count [1] [cells]	activation [2]
O=[N+]([O-])/C=C/c1ccc2c(ccn2Cc2ccccc2)c1	87	87.3% (active)
O=C1C2N=NN(CC(=O)N3N=C(c4cccc5ccccc45)CC3c3ccccc3)C2C(=O)N1c1ccccc1 (configuration not stated)	87	2.9% (inactive)
COc1ccc(OC)c(NC(=O)c2cnn(-c3ccccc3Cl)c2NC(=O)c2ccco2)c1	62	4.9% (inactive)
CCCC(=O)Nc1ncnc2c1ncn2[C@@H]1O[C@@H]2OP(=O)(O)OC[C@H]2[C@H]1OC(=O)CCC	60	1.1% (inactive)
O=C(CCNS(=O)(=O)c1cccs1)N1CCN(c2ccc(F)cc2)CC1	42	-0.5% (inactive)
CCN(CC)S(=O)(=O)c1ccc(Cl)c(C(=O)NC(C)C(c2cccs2)N2CCCC2)c1 (configuration not stated)	57	0.4% (inactive)
CCOC(=O)CSC1=C(C#N)C(c2ccco2)C(C(=O)OCc2ccccc2)=C(C)N1 (configuration not stated)	51	41.1% (active)
CC(C)CC1(C(=O)NCc2ccccn2)C=CCN1C(=O)c1ccccc1 (configuration not stated)	56	-0.1% (inactive)
Nc1c(C(=O)Nc2ccc3c(c2)OCCO3)nnn1Cc1ccccc1	53	0.3% (inactive)
Cc1ccccc1C(=O)Nc1cccc(-c2nnc(SCC(=O)O)n2C)c1	57	1.7% (inactive)
O=C(CN1CCCSc2ccccc21)N1CCN(S(=O)(=O)c2ccccc2)CC1	62	0% (inactive)
COc1ccc(C(C[N+](=O)[O-])n2nc(C)cc2C)cc1 (configuration not stated)	64	47.9% (active)
CCn1c(Cc2cccs2)nnc1SCC(=O)c1ccc(C)cc1	56	0.5% (inactive)
CCOc1ccc2sc(NS(=O)(=O)c3ccc(N)cc3)nc2c1	62	2.8% (inactive)
COc1ccc(OC)c(S(=O)(=O)n2c([N+](=O)[O-])cnc2C)c1	68	0.5% (inactive)
COc1ccc(N2CCN(S(=O)(=O)c3ccc4c(c3)N(C(C)=O)CCO4)CC2)cc1	59	1.4% (inactive)
CC(C)(C)c1nnc(N/N=C/c2ccc(O)cc2)n(N)c1=O	60	1.1% (inactive)
CCCCC[C@@H]1C=C(C(=O)O)[C@H](c2ccc(C#N)cc2)N1S(=O)(=O)c1ccc(C)cc1	52	7.1% (inactive)
CC1=C(C(=O)Nc2ccccc2)C(c2cccs2)C(C#N)=C(SCC#N)N1 (configuration not stated)	63	0.8% (inactive)
CC(C)Cn1c(CCC(=O)O)ccc1-c1cccs1	50	-0.5% (inactive)
COc1ccc(C(C(=O)NC2CCCCC2)N(C(=O)CCl)c2ccccc2Cl)cc1 (configuration not stated)	35	7.8% (inactive)

Compound	cell count [1] [cells]	activation [2]
Cc1cc(S(=O)(=O)NCc2ccccn2)c(Cl)cc1Cl	75	0.3% (inactive)
Cc1ccc2nc3c(cc(C(=O)NCCc4ccccc4)c(=N)n3CC3CCCO3)c(=O)n2c1 (configuration not stated)	47	0.1% (inactive)
CCN(CCNC(=O)C1=C(C)C(=O)OC12CCC(C)CC2)c1ccccc1 (configuration not stated)	64	3.9% (inactive)
Cc1ccc(NC(=O)[C@H](Cc2ccccc2)NC(=O)C2CCNCC2)cc1	66	-0.1% (inactive)
O=C(Oc1ccccc1C(=S)N1CCCCC1)c1cc([N+](=O)[O-])cc([N+](=O)[O-])c1	41	0.8% (inactive)
COC(c1ccccc1)c1nnc(CCC(=O)N2CCN(CCOc3ccccc3)CC2)o1 (configuration not stated)	37	0.7% (inactive)
COc1ccccc1NC(=O)C1CCN(C(=O)c2ccc(C(C)(C)C)cc2)CC1	46	-0.5% (inactive)
O=C(OCC(O)C(O)COC(=O)c1ccccc1)c1ccccc1 (configuration not stated)	68	0% (inactive)
Cc1ccc(N(C(=O)c2sc(C)nc2C)C(C(=O)NC(C)(C)C)c2ccncc2)cc1 (configuration not stated)	32	-0.4% (inactive)
CN(C)S(=O)(=O)N1CCN(c2ccc([N+](=O)[O-])cc2)CC1	47	0% (inactive)
COc1ccc(C2=NN(c3ccccc3)C(c3cccs3)C2)cc1 (configuration not stated)	44	1.2% (inactive)
O=C1CN(C(=O)c2ccccc2F)C(c2ccc(F)cc2)c2cc(F)ccc2N1 (configuration not stated)	89	0% (inactive)
CCC(C)Sc1nc2c(c(=O)[nH]c(=O)n2C)n1CC(O)COc1cccc2ccccc12 (configuration not stated)	51	4.1% (inactive)
C#CCCOC(=O)N1C2=NC(C(=O)OC)=C(C(=O)OC)[C@@H]3N(C)c4ccc(OC)cc4[C@]23C[C@H]1C(=O)OC	67	1.9% (inactive)
O=C1N(Cc2ccc3c(c2)OCO3)c2ccccc2C1(O)c1c[nH]c2ccccc12 (configuration not stated)	56	5.6% (inactive)
O=C(Nc1ccncc1)c1ccc(Cl)c([N+](=O)[O-])c1	85	-0.2% (inactive)
CC(Sc1nn(-c2ccc(Cl)cc2)c(=S)s1)C(=O)NCC1CCCO1 (configuration not stated)	67	-1% (inactive)
CCOCCCNC(=S)Nc1ccc2nc(N3CCN(CC)CC3)cc(C)c2c1	73	-2% (inactive)
